# According to PMC11006913:
# Positions count from the first letter of the chain named.
# Key:
# Test in all cases: PBM; 200 nM protein, PBS
# Conditions in all cases: dsDNA, one strand shown
# [1] = target: ALX3 (Homo sapiens, UniProt O95076 139-225, N203Q)
# [2] = target: ALX3 (Homo sapiens, UniProt O95076 139-225)
# [3] = target: ALX3 (Homo sapiens, UniProt O95076 139-225, L168Q)
# [4] = target: ALX3 (Homo sapiens, UniProt O95076 139-225, L168V)
# [5] = target: ALX3 (Homo sapiens, UniProt O95076 139-225, N203S)
# [6] = target: T1, NKX2-6 (Homo sapiens, UniProt A6NCS4 118-204)
# T1 sequence: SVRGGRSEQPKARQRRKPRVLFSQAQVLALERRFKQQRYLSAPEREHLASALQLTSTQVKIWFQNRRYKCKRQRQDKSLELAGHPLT
# [7] = target: PROP1 (Homo sapiens, UniProt O75360 56-141)
# [8] = target: PROP1 (Homo sapiens, UniProt O75360 56-141, R99H)
# [9] = target: T2, NKX2-6 (Homo sapiens, UniProt A6NCS4 118-204, F151L)
# T2 sequence: T1 sequence with F34L
# [10] = target: PROP1 (Homo sapiens, UniProt O75360 56-141, F88S)
# [11] = target: T3, PAX4 (Homo sapiens, UniProt O43316 9-242, F177V)
# T3 sequence: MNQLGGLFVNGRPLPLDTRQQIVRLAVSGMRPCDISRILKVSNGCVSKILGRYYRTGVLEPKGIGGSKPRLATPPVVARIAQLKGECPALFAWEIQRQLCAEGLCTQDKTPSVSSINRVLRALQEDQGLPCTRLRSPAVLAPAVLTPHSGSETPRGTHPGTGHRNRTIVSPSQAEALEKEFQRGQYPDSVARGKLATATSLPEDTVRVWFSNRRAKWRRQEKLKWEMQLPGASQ
# [12] = target: T4, PAX4 (Homo sapiens, UniProt O43316 9-242, R227W)
# T4 sequence: T3 sequence with V169F, R219W
# [13] = target: T5, PAX4 (Homo sapiens, UniProt O43316 9-242, F177Y)
# T5 sequence: T3 sequence with V169Y
# [14] = target: HOXD13 (Homo sapiens, UniProt P35453 263-343, T313R)
# [15] = target: HOXD13 (Homo sapiens, UniProt P35453 263-343)
# [16] = target: HOXD13 (Homo sapiens, UniProt P35453 263-343, T313A)
# [17] = target: VAX1 (Homo sapiens, UniProt Q5SQQ9 86-172)
# [18] = target: VAX1 (Homo sapiens, UniProt Q5SQQ9 86-172, T142I)
# [19] = target: VAX1 (Homo sapiens, UniProt Q5SQQ9 86-172, K157R)
# Sequence of VAX1 (Homo sapiens, UniProt Q5SQQ9 86-172, K157R) (Q5SQQ9 86-172 K157R): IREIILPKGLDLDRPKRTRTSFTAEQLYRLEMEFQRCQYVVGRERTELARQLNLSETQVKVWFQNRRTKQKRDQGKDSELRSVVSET
# Sequence of ALX3 (Homo sapiens, UniProt O95076 139-225, N203S) (O95076 139-225 N203S): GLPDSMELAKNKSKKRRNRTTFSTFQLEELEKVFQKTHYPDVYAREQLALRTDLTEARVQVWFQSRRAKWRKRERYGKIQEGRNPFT
# Sequence of ALX3 (Homo sapiens, UniProt O95076 139-225, L168V) (O95076 139-225 L168V): as the sequence (O95076 139-225 N203S) above, with L30V, S65N counted along it
# Sequence of ALX3 (Homo sapiens, UniProt O95076 139-225, N203Q) (O95076 139-225 N203Q): as the sequence (O95076 139-225 N203S) above, with S65Q counted along it
# Sequence of ALX3 (Homo sapiens, UniProt O95076 139-225) (O95076 139-225): as the sequence (O95076 139-225 N203S) above, with S65N counted along it
# Sequence of ALX3 (Homo sapiens, UniProt O95076 139-225, L168Q) (O95076 139-225 L168Q): as the sequence (O95076 139-225 N203S) above, with L30Q, S65N counted along it
# Sequence of HOXD13 (Homo sapiens, UniProt P35453 263-343) (P35453 263-343): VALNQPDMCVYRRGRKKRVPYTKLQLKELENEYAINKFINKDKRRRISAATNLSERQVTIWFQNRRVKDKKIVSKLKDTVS
# Sequence of HOXD13 (Homo sapiens, UniProt P35453 263-343, T313A) (P35453 263-343 T313A): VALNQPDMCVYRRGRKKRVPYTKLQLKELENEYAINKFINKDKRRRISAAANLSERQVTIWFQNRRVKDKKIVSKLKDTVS
# Sequence of HOXD13 (Homo sapiens, UniProt P35453 263-343, T313R) (P35453 263-343 T313R): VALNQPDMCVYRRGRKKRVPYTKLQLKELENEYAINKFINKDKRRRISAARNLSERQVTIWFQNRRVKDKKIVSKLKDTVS
# Sequence of PROP1 (Homo sapiens, UniProt O75360 56-141) (O75360 56-141): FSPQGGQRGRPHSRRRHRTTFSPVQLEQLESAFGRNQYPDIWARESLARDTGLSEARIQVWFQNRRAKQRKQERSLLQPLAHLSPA
# Sequence of PROP1 (Homo sapiens, UniProt O75360 56-141, R99H) (O75360 56-141 R99H): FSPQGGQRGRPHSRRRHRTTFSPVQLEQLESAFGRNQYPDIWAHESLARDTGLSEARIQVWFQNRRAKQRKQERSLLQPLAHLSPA
# Sequence of PROP1 (Homo sapiens, UniProt O75360 56-141, F88S) (O75360 56-141 F88S): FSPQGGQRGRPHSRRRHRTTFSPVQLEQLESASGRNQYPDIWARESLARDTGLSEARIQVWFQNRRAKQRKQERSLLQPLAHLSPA
# Sequence of VAX1 (Homo sapiens, UniProt Q5SQQ9 86-172) (Q5SQQ9 86-172): as the sequence (Q5SQQ9 86-172 K157R) above, with R72K counted along it
# Sequence of VAX1 (Homo sapiens, UniProt Q5SQQ9 86-172, T142I) (Q5SQQ9 86-172 T142I): as the sequence (Q5SQQ9 86-172 K157R) above, with T57I, R72K counted along it
sequence,measurement,setting,value
CGCTCCCC,binding signal,[1],"7.64 upbm affinity estimate (log intensity, higher = more binding, comparable within an allelic series)"
same,binding signal,[2],"7.58 upbm affinity estimate (log intensity, higher = more binding, comparable within an allelic series)"
same,binding signal,[3],"7.75 upbm affinity estimate (log intensity, higher = more binding, comparable within an allelic series)"
same,binding signal,[4],"7.7 upbm affinity estimate (log intensity, higher = more binding, comparable within an allelic series)"
same,binding signal,[5],"7.67 upbm affinity estimate (log intensity, higher = more binding, comparable within an allelic series)"
CGGCCCAG,binding signal,[1],"7.75 upbm affinity estimate (log intensity, higher = more binding, comparable within an allelic series)"
same,binding signal,[6],"8.83 upbm affinity estimate (log intensity, higher = more binding, comparable within an allelic series)"
same,binding signal,[2],"7.72 upbm affinity estimate (log intensity, higher = more binding, comparable within an allelic series)"
same,binding signal,[7],"6.51 upbm affinity estimate (log intensity, higher = more binding, comparable within an allelic series)"
same,binding signal,[8],"6.59 upbm affinity estimate (log intensity, higher = more binding, comparable within an allelic series)"
same,binding signal,[3],"7.67 upbm affinity estimate (log intensity, higher = more binding, comparable within an allelic series)"
same,binding signal,[9],"9.1 upbm affinity estimate (log intensity, higher = more binding, comparable within an allelic series)"
same,binding signal,[4],"7.67 upbm affinity estimate (log intensity, higher = more binding, comparable within an allelic series)"
same,binding signal,[10],"6.34 upbm affinity estimate (log intensity, higher = more binding, comparable within an allelic series)"
same,binding signal,[5],"7.74 upbm affinity estimate (log intensity, higher = more binding, comparable within an allelic series)"
ATATAATA,binding signal,[1],"8.64 upbm affinity estimate (log intensity, higher = more binding, comparable within an allelic series)"
same,binding signal,[11],"10.8 upbm affinity estimate (log intensity, higher = more binding, comparable within an allelic series)"
same,binding signal,[12],"10.9 upbm affinity estimate (log intensity, higher = more binding, comparable within an allelic series)"
same,binding signal,[5],"8.68 upbm affinity estimate (log intensity, higher = more binding, comparable within an allelic series)"
GGATGGCC,binding signal,[1],"7.66 upbm affinity estimate (log intensity, higher = more binding, comparable within an allelic series)"
same,binding signal,[2],"7.74 upbm affinity estimate (log intensity, higher = more binding, comparable within an allelic series)"
same,binding signal,[3],"7.73 upbm affinity estimate (log intensity, higher = more binding, comparable within an allelic series)"
same,binding signal,[4],"7.67 upbm affinity estimate (log intensity, higher = more binding, comparable within an allelic series)"
same,binding signal,[5],"7.67 upbm affinity estimate (log intensity, higher = more binding, comparable within an allelic series)"
AGGGGGGC,binding signal,[1],"7.49 upbm affinity estimate (log intensity, higher = more binding, comparable within an allelic series)"
same,binding signal,[2],"7.66 upbm affinity estimate (log intensity, higher = more binding, comparable within an allelic series)"
same,binding signal,[3],"7.62 upbm affinity estimate (log intensity, higher = more binding, comparable within an allelic series)"
same,binding signal,[4],"7.47 upbm affinity estimate (log intensity, higher = more binding, comparable within an allelic series)"
same,binding signal,[5],"7.44 upbm affinity estimate (log intensity, higher = more binding, comparable within an allelic series)"
TATACATA,binding signal,[1],"8.57 upbm affinity estimate (log intensity, higher = more binding, comparable within an allelic series)"
same,binding signal,[11],"10.7 upbm affinity estimate (log intensity, higher = more binding, comparable within an allelic series)"
same,binding signal,[13],"10.7 upbm affinity estimate (log intensity, higher = more binding, comparable within an allelic series)"
GCACCCCC,binding signal,[1],"7.73 upbm affinity estimate (log intensity, higher = more binding, comparable within an allelic series)"
same,binding signal,[6],"9.22 upbm affinity estimate (log intensity, higher = more binding, comparable within an allelic series)"
same,binding signal,[2],"7.8 upbm affinity estimate (log intensity, higher = more binding, comparable within an allelic series)"
same,binding signal,[3],"7.58 upbm affinity estimate (log intensity, higher = more binding, comparable within an allelic series)"
same,binding signal,[9],"9.15 upbm affinity estimate (log intensity, higher = more binding, comparable within an allelic series)"
same,binding signal,[4],"7.59 upbm affinity estimate (log intensity, higher = more binding, comparable within an allelic series)"
same,binding signal,[5],"7.76 upbm affinity estimate (log intensity, higher = more binding, comparable within an allelic series)"
ACCGGTTA,binding signal,[1],"8.13 upbm affinity estimate (log intensity, higher = more binding, comparable within an allelic series)"
same,binding signal,[2],"9.46 upbm affinity estimate (log intensity, higher = more binding, comparable within an allelic series)"
same,binding signal,[3],"8.24 upbm affinity estimate (log intensity, higher = more binding, comparable within an allelic series)"
same,binding signal,[4],"8.11 upbm affinity estimate (log intensity, higher = more binding, comparable within an allelic series)"
same,binding signal,[5],"8.2 upbm affinity estimate (log intensity, higher = more binding, comparable within an allelic series)"
CGAAATCA,binding signal,[1],"8.09 upbm affinity estimate (log intensity, higher = more binding, comparable within an allelic series)"
same,binding signal,[2],"9.04 upbm affinity estimate (log intensity, higher = more binding, comparable within an allelic series)"
same,binding signal,[7],"7.77 upbm affinity estimate (log intensity, higher = more binding, comparable within an allelic series)"
same,binding signal,[5],"8.15 upbm affinity estimate (log intensity, higher = more binding, comparable within an allelic series)"
AATATTCG,binding signal,[1],"8.28 upbm affinity estimate (log intensity, higher = more binding, comparable within an allelic series)"
same,binding signal,[2],"9.33 upbm affinity estimate (log intensity, higher = more binding, comparable within an allelic series)"
AGGCACGC,binding signal,[1],"7.63 upbm affinity estimate (log intensity, higher = more binding, comparable within an allelic series)"
same,binding signal,[2],"7.78 upbm affinity estimate (log intensity, higher = more binding, comparable within an allelic series)"
same,binding signal,[3],"7.71 upbm affinity estimate (log intensity, higher = more binding, comparable within an allelic series)"
same,binding signal,[4],"7.61 upbm affinity estimate (log intensity, higher = more binding, comparable within an allelic series)"
same,binding signal,[5],"7.64 upbm affinity estimate (log intensity, higher = more binding, comparable within an allelic series)"
CCTAACAG,binding signal,[1],"8.02 upbm affinity estimate (log intensity, higher = more binding, comparable within an allelic series)"
same,binding signal,[2],"8.92 upbm affinity estimate (log intensity, higher = more binding, comparable within an allelic series)"
same,binding signal,[3],"8.23 upbm affinity estimate (log intensity, higher = more binding, comparable within an allelic series)"
same,binding signal,[4],"8.19 upbm affinity estimate (log intensity, higher = more binding, comparable within an allelic series)"
same,binding signal,[5],"8.09 upbm affinity estimate (log intensity, higher = more binding, comparable within an allelic series)"
ATATTATA,binding signal,[1],"8.63 upbm affinity estimate (log intensity, higher = more binding, comparable within an allelic series)"
same,binding signal,[11],"10.7 upbm affinity estimate (log intensity, higher = more binding, comparable within an allelic series)"
same,binding signal,[12],"10.9 upbm affinity estimate (log intensity, higher = more binding, comparable within an allelic series)"
same,binding signal,[5],"8.69 upbm affinity estimate (log intensity, higher = more binding, comparable within an allelic series)"
CCCGAGAG,binding signal,[1],"7.84 upbm affinity estimate (log intensity, higher = more binding, comparable within an allelic series)"
same,binding signal,[2],"7.81 upbm affinity estimate (log intensity, higher = more binding, comparable within an allelic series)"
same,binding signal,[3],"7.74 upbm affinity estimate (log intensity, higher = more binding, comparable within an allelic series)"
same,binding signal,[4],"7.83 upbm affinity estimate (log intensity, higher = more binding, comparable within an allelic series)"
same,binding signal,[5],"7.85 upbm affinity estimate (log intensity, higher = more binding, comparable within an allelic series)"
TTATTAAA,binding signal,[1],"8.64 upbm affinity estimate (log intensity, higher = more binding, comparable within an allelic series)"
same,binding signal,[14],"10.8 upbm affinity estimate (log intensity, higher = more binding, comparable within an allelic series)"
same,binding signal,[15],"11.9 upbm affinity estimate (log intensity, higher = more binding, comparable within an allelic series)"
same,binding signal,[16],"11.7 upbm affinity estimate (log intensity, higher = more binding, comparable within an allelic series)"
same,binding signal,[5],"8.68 upbm affinity estimate (log intensity, higher = more binding, comparable within an allelic series)"
ATTTACGG,binding signal,[1],"8.3 upbm affinity estimate (log intensity, higher = more binding, comparable within an allelic series)"
same,binding signal,[2],"10.1 upbm affinity estimate (log intensity, higher = more binding, comparable within an allelic series)"
GACATAAC,binding signal,[1],"8.29 upbm affinity estimate (log intensity, higher = more binding, comparable within an allelic series)"
same,binding signal,[2],"9.44 upbm affinity estimate (log intensity, higher = more binding, comparable within an allelic series)"
CAGCACCC,binding signal,[1],"7.8 upbm affinity estimate (log intensity, higher = more binding, comparable within an allelic series)"
same,binding signal,[2],"7.73 upbm affinity estimate (log intensity, higher = more binding, comparable within an allelic series)"
same,binding signal,[3],"7.75 upbm affinity estimate (log intensity, higher = more binding, comparable within an allelic series)"
same,binding signal,[4],"7.68 upbm affinity estimate (log intensity, higher = more binding, comparable within an allelic series)"
same,binding signal,[5],"7.8 upbm affinity estimate (log intensity, higher = more binding, comparable within an allelic series)"
AATTGTCC,binding signal,[1],"8.15 upbm affinity estimate (log intensity, higher = more binding, comparable within an allelic series)"
same,binding signal,[6],"11.4 upbm affinity estimate (log intensity, higher = more binding, comparable within an allelic series)"
same,binding signal,[2],"10.1 upbm affinity estimate (log intensity, higher = more binding, comparable within an allelic series)"
same,binding signal,[9],"9.84 upbm affinity estimate (log intensity, higher = more binding, comparable within an allelic series)"
same,binding signal,[5],"8.23 upbm affinity estimate (log intensity, higher = more binding, comparable within an allelic series)"
AGAGGGGG,binding signal,[1],"7.63 upbm affinity estimate (log intensity, higher = more binding, comparable within an allelic series)"
same,binding signal,[2],"7.93 upbm affinity estimate (log intensity, higher = more binding, comparable within an allelic series)"
same,binding signal,[3],"7.69 upbm affinity estimate (log intensity, higher = more binding, comparable within an allelic series)"
same,binding signal,[4],"7.67 upbm affinity estimate (log intensity, higher = more binding, comparable within an allelic series)"
same,binding signal,[5],"7.59 upbm affinity estimate (log intensity, higher = more binding, comparable within an allelic series)"
CATATTAC,binding signal,[1],"8.38 upbm affinity estimate (log intensity, higher = more binding, comparable within an allelic series)"
same,binding signal,[2],"10.5 upbm affinity estimate (log intensity, higher = more binding, comparable within an allelic series)"
same,binding signal,[17],"10.8 upbm affinity estimate (log intensity, higher = more binding, comparable within an allelic series)"
same,binding signal,[18],"10.4 upbm affinity estimate (log intensity, higher = more binding, comparable within an allelic series)"
same,binding signal,[19],"10.5 upbm affinity estimate (log intensity, higher = more binding, comparable within an allelic series)"
CCGCGGAC,binding signal,[1],"7.74 upbm affinity estimate (log intensity, higher = more binding, comparable within an allelic series)"
same,binding signal,[2],"7.45 upbm affinity estimate (log intensity, higher = more binding, comparable within an allelic series)"
same,binding signal,[3],"7.7 upbm affinity estimate (log intensity, higher = more binding, comparable within an allelic series)"
same,binding signal,[4],"7.67 upbm affinity estimate (log intensity, higher = more binding, comparable within an allelic series)"
same,binding signal,[5],"7.75 upbm affinity estimate (log intensity, higher = more binding, comparable within an allelic series)"
GCTTCGAC,binding signal,[1],"7.77 upbm affinity estimate (log intensity, higher = more binding, comparable within an allelic series)"
same,binding signal,[14],"9.46 upbm affinity estimate (log intensity, higher = more binding, comparable within an allelic series)"
same,binding signal,[15],"9.32 upbm affinity estimate (log intensity, higher = more binding, comparable within an allelic series)"
same,binding signal,[2],"7.65 upbm affinity estimate (log intensity, higher = more binding, comparable within an allelic series)"
same,binding signal,[3],"7.79 upbm affinity estimate (log intensity, higher = more binding, comparable within an allelic series)"
same,binding signal,[16],"9.54 upbm affinity estimate (log intensity, higher = more binding, comparable within an allelic series)"
same,binding signal,[4],"7.79 upbm affinity estimate (log intensity, higher = more binding, comparable within an allelic series)"
same,binding signal,[5],"7.83 upbm affinity estimate (log intensity, higher = more binding, comparable within an allelic series)"
